Assay [1] in a line: binders of probe aFSTL3 on microarray, primary screen, stem cell growth factor project, biochemical, small-molecule microarray, fluorescence 635/667 (AID 1064).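 Also: measures binding of the biotinylated anti-FSTL3 antibody to printed compounds.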 Conditions: higher = more signal.
Assay [2] in a line: binders from COS7 lysate, DM2A8 probe, primary screen, torsin A project, cell lysate, small-molecule microarray, fluorescence 635/667 (AID 1065). Particulars: higher = more signal, COS7 lysate expressing mutant human TOR1A.
Assay [3] is described as follows: binders of probe aFGF2 on microarray, primary screen, stem cell growth factor project, biochemical, small-molecule microarray, fluorescence 635/667 (AID 1067).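 Also: measures binding of biotinylated aFGF2 protein to printed compounds on slides; z-score merges feature fluorescence and signal-to-noise across triplicate slides.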 Conditions: higher = more signal.
A short description of assay [4]: binders of probe aFGF10 on microarray, primary screen, stem cell growth factor project, biochemical, small-molecule microarray, fluorescence 635/667 (AID 1071).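 Also: score merges 667 nm spot intensity and signal to noise from triplicate slides.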 Particulars: higher = more signal.
Assay [5] has as its target Neurogenic locus notch homolog protein 2 (Homo sapiens) (UniProt Q04721). Briefly: Notch2 binders on small-molecule microarrays, primary screen, biochemical, small-molecule microarray, 635 nm fluorescence, stem cell growth factors (AID 1073). Conditions: Notch2 binding, higher = more signal.
The target of assay [6] is Pro-neuregulin-1, membrane-bound isoform (Homo sapiens) (UniProt Q02297). In words: NRG1 binders on small-molecule microarrays, primary screen, psychiatric disease protein project, biochemical, small-molecule microarray, fluorescence 635/667 (AID 1075).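 Also: score combines 667 nm spot fluorescence with signal to noise.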 Conditions: NRG1 binding, 635 nm fluorescence, higher = more signal.
Pro-neuregulin-1, membrane-bound isoform (Homo sapiens), sequence (Q02297 whole entry, looked up, the tested form may be a part, canonical isoform): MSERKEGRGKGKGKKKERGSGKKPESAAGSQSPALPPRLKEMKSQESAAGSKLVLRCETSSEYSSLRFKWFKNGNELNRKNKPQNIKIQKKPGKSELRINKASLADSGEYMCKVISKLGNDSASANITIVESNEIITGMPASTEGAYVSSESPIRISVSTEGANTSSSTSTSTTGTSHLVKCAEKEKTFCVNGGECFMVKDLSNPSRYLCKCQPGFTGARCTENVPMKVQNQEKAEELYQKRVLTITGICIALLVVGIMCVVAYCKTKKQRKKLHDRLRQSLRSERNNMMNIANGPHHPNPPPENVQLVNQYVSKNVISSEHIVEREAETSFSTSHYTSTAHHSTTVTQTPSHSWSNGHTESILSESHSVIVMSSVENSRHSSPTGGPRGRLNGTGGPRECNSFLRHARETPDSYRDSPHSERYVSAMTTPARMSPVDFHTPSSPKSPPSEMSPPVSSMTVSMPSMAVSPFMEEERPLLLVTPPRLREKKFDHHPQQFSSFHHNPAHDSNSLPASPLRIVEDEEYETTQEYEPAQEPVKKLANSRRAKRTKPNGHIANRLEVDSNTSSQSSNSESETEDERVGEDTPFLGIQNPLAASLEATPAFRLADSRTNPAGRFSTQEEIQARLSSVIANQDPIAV
For assay [7], the system named is Neuregulin-1 EGF-like domain. In words: binders of neuregulin-1 EGF-like domain, primary screen, biochemical, small-molecule microarray, 635 nm fluorescence (AID 1081).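 Also: binding of the protein to compounds printed on small-molecule microarray slides.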 Particulars: small-molecule microarray binding, higher = more signal.
Assay [8] in a line: FRG1 promoter luciferase signal modulators, primary screen, FRG1 inhibition for FSHD, cell-based, C2C12 myotubes, firefly/Renilla luciferase, luminescence (AID 1084). Conditions: higher = more signal, called active from +8 up or from −8 down.
Assay [9] in a line: binders of probe aFST on microarray, primary screen, stem cell growth factor project, biochemical, small-molecule microarray, fluorescence 635/667 (AID 1086).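 Also: score merges 667 nm fluorescence with signal-to-noise of each printed compound spot.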 Conditions: higher = more signal.
Assay [10] in a line: binders of probe aHhip on microarray, primary screen, stem cell growth factor project, biochemical, small-molecule microarray, fluorescence 635/667 (AID 1087).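 Also: score merges spot fluorescence at 667nm with spot signal to noise ratio.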 Conditions: higher = more signal.
The test system of assay [11] is PRMT1 (protein arginine N-methyltransferase 1). Briefly: PRMT1 binders on small-molecule microarrays, primary screen, biochemical, small-molecule microarray, 635 nm fluorescence (AID 1088).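 Also: binding of Prmt1 protein to compounds spotted on small-molecule microarray slides.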 Conditions: small-molecule microarray binding, higher = more signal.
Assay [12] is described as follows: yeast growth modulation, basal conditions, primary screen, YJM789 clinical isolate, OD600, 24 h (AID 1089).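 Also: growth of clinical yeast isolate S. cerevisiae YJM 789 seeded 1000 cells per well; test concentration not given here.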 Conditions: S. cerevisiae YJM789 growth, higher = more signal, called active from +8 up or from −8 down.
The nature of assay [13]: fission yeast growth modulation, primary screen, strain 972, OD600, 24 h, no modulator (AID 1090).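 Also: basal condition with compound alone and no growth modifier present; test concentration not given here.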 Conditions: S. pombe 972 growth, higher = more signal, called active from +8 up or from −8 down.
Assay [14] in a line: S. cerevisiae growth modulation with rapamycin, primary screen, strain BY4716, OD600, 96 h (AID 1091). Also: test concentration not given here. Conditions: higher = more signal, called active from +8 up or from −8 down.
Assay [15] concerns the target Torsin-1A-interacting protein 2 (Homo sapiens) (UniProt Q8NFQ8). In words: LULL1 binders on small-molecule microarray, primary screen, cell lysate, human LULL1 lysate, 635/667 nm fluorescence (AID 1092).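 Also: probe is lysate of COS7 cells overexpressing human LULL1; score merges per-feature 667 nm fluorescence with signal-to-noise.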 Particulars: hLULL1 lysate binding, 635 nm fluorescence, higher = more signal.
The nature of assay [16]: E. coli growth modulation, two-sided OD650, primary screen, E. coli filamentation project, strain DRC41, 24 h (AID 1093).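 Also: MC1000 strain lacking acrAB efflux and sulA so SOS filamentation is blocked; test concentration not given here.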 Particulars: OD650, 24 h, higher = more signal, called active from +8 up or from −8 down.
The nature of assay [17]: small-molecule microarray binders of probe aLefty2, primary screen, biochemical, biotinylated probe, 635/667 nm fluorescence (AID 1094).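 Also: score merges spot fluorescence near 667 nm with spot signal-to-noise ratio.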 Conditions: higher = more signal.
Assay [18] has as its system Noggin (protein binding on small-molecule microarray). Briefly: Noggin binders on small-molecule microarray, primary screen, biochemical, 635/667 nm fluorescence (AID 1095).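 Also: score merges 667 nm feature fluorescence with signal to noise over triplicate slides.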 Particulars: 635 nm fluorescence, higher = more signal.
In assay [19] the target is Neurogenic locus notch homolog protein 3 (Homo sapiens) (UniProt Q9UM47). In words: NOTCH3 binders on small-molecule microarray, primary screen, biochemical, 635/667 nm fluorescence (AID 1096). Conditions: NOTCH3 binding, 635 nm fluorescence, higher = more signal.
The nature of assay [20]: small-molecule microarray binders of probe aEGFR, primary screen, biochemical, biotinylated probe, 635/667 nm fluorescence (AID 1097).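 Also: probe is a biotinylated anti-EGFR antibody binding compounds printed on slides; score combines fluorescence near 667 nm and signal to noise of each spot.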 Conditions: higher = more signal.

Active and inactive are the calls of the source.

Torsin-1A-interacting protein 2 (Homo sapiens), sequence (Q8NFQ8 whole entry, looked up): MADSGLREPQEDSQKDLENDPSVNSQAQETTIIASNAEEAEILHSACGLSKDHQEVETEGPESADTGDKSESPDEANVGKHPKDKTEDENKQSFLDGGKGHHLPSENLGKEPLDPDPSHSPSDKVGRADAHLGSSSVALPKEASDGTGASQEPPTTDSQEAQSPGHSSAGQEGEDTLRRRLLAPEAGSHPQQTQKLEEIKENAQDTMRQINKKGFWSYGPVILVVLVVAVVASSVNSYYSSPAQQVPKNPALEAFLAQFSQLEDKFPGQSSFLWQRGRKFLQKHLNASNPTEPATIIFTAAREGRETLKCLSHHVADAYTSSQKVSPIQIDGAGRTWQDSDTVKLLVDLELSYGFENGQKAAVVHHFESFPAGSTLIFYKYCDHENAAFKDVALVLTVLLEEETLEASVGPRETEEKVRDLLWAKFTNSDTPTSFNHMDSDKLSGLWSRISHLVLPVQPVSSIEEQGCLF
Neurogenic locus notch homolog protein 2 (Homo sapiens), sequence (Q04721 whole entry, looked up, canonical isoform): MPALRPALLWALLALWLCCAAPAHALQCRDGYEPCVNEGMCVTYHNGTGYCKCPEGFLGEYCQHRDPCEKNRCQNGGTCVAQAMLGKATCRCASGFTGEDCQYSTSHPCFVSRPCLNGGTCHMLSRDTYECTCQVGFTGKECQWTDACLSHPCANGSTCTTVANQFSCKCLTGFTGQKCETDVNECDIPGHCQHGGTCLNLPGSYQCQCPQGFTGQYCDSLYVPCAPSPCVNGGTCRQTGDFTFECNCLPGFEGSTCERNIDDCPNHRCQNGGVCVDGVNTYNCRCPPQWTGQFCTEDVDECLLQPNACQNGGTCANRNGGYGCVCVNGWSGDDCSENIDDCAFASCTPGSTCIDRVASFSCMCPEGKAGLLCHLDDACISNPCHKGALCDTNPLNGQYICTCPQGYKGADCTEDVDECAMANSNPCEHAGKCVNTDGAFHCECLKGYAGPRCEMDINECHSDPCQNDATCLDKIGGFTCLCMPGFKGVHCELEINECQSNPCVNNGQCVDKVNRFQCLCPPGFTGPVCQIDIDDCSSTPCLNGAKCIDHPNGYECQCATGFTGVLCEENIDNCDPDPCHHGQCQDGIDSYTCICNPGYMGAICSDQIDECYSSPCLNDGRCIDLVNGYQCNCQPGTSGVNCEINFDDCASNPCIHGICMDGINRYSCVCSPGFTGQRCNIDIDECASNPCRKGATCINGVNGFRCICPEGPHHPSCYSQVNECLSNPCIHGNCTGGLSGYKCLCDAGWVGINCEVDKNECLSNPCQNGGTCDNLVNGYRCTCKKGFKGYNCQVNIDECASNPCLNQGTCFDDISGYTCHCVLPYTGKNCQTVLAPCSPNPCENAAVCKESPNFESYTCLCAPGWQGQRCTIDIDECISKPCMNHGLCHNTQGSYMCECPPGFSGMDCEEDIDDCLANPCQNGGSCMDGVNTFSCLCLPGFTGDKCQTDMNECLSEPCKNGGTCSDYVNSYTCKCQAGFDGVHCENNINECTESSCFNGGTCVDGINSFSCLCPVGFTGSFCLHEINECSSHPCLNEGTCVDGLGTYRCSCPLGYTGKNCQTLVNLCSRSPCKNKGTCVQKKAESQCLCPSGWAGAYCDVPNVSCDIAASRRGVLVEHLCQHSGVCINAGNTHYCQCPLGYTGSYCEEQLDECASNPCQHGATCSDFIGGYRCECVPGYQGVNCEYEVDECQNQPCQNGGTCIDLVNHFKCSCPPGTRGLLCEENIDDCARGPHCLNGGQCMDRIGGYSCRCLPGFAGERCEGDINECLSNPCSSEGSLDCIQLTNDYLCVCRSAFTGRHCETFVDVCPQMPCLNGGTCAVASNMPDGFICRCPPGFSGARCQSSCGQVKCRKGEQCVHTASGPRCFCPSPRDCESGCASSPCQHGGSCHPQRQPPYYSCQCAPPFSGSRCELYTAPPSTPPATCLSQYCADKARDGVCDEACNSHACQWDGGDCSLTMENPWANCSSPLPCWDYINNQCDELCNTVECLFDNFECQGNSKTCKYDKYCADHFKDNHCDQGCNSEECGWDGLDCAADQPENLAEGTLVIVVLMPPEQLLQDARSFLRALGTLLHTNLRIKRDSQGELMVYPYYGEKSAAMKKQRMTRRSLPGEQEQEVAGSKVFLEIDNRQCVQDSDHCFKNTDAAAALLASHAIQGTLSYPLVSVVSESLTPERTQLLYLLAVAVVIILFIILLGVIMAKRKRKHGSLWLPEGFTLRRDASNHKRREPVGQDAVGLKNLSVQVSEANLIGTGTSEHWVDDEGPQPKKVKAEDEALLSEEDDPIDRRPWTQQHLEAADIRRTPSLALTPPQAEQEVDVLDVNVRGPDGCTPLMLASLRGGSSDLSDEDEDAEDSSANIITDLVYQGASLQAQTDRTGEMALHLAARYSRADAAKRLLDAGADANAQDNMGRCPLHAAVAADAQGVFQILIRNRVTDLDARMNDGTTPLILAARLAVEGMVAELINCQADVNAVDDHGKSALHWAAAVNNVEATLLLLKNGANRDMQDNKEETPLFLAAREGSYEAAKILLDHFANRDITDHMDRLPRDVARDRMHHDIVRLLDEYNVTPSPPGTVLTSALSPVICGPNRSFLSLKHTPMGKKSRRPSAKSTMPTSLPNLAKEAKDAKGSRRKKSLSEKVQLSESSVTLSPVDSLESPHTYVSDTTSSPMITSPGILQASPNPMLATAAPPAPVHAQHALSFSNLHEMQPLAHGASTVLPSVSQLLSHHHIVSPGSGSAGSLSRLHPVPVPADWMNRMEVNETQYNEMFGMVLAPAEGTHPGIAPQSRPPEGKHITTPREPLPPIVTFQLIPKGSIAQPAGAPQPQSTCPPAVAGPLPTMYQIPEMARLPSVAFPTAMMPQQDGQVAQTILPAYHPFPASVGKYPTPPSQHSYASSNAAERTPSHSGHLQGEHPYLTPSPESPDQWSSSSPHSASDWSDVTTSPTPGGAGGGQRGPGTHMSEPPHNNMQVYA

On to `NC(=O)NCC#Cc1ccc2c(c1)[C@]1(C(=O)N2)[C@H](c2ccc(O)cc2)N2[C@H](c3ccccc3)[C@H](c3ccccc3)OC(=O)[C@H]2[C@@H]1C(=O)NC[C@H](O)c1ccccc1`, for which the composite z-score in assay [1] is 1.38; in [2], -1.23; in assay [3] it was -0.132; in assay [4], -1.17; in [5], -1.17; in assay [6] it was 0.831. The composite z-score is -0.18 in [7]; -0.268 in assay [9]; 0.172 in assay [10]; -0.0161 in assay [11]; -0.383 in assay [15]; -0.0435 in [17]. Besides, the composite z-score was -2.14 in [18], -0.91 in [19] and -0.276 in [20]. Moreover, the z-score is -0.0208 (inactive) in assay [8]; -0.195 (inactive) in [12]; 0.207 (inactive) in [13]; -0.0001 (inactive) in assay [14]; 0.821 (inactive) in assay [16].

Turning to `CCCC=C(CCC)[C@@H](NS(=O)(=O)c1ccccc1)c1ccc(C(F)(F)F)cc1`, the composite z-score was -0.201 in assay [1]; 0.322 in assay [2]; 0.174 in assay [3]; 0.96 in assay [4]; 1.55 in [5]; 1.52 in assay [6]. Moreover, the composite z-score in [7] was 1.13; in [9] it was 1.05; in [10] it was 0.28; in assay [11], 1.39; in [15] it was 3.47; in assay [17], 0.413. Further, the composite z-score in [18] is 0.554; in assay [19], 1.08; in assay [20] it was 0.132. Also, the z-score in assay [8] was -2.28 (inactive); in assay [12] it was 0.3 (inactive); in assay [13], 1.39 (inactive); in assay [14], 12.1 (active); in assay [16], -0.644 (inactive).

Turning to `NC(=O)NCC#Cc1ccc2c(c1)[C@]1(C(=O)N2)[C@H](c2ccc(OCCO)cc2)N2[C@H](c3ccccc3)[C@H](c3ccccc3)OC(=O)[C@H]2[C@@H]1C(=O)N1CCCCCCC1`, the composite z-score worked out at 3.57 in assay [1]; 0.48 in assay [2]; 0.943 in assay [3]; 1.2 in assay [4]; 1.53 in assay [5]; 1.74 in assay [6]. The composite z-score was determined as 0.955 in [7]; 3.04 in [9]; 3.79 in assay [10]; 1.09 in [11]; 3.3 in [15]; 1.73 in assay [17]. For the same molecule, the composite z-score in assay [18] was found to be 1.88; in assay [19], 1.04; in [20], 1.06. Besides, the z-score in assay [8] is -0.154 (inactive); in [12], 1.57 (inactive); in assay [13], 1.43 (inactive); in assay [14], 3.66 (inactive); in assay [16], -0.53 (inactive).

`[N-]=[N+]=Nc1ccccc1[C@@H]1OC(c2ccc(OCCCO)cc2)=N[C@]1(CCS(=O)(=O)c1ccccc1)C(=O)NCc1ccccc1`: the composite z-score was 0.207 in [1]; 0.599 in assay [2]; 0.294 in [3]; 0.655 in assay [4]; 1.52 in [5]; 1.9 in assay [6]. Also, the composite z-score was 1.1 in assay [7]; 1.8 in [9]; -0.196 in assay [10]; 1.13 in assay [11]; 3.23 in assay [15]; 0.813 in assay [17]. Also, the composite z-score came to 0.326 in assay [18], 1.12 in [19] and 0.203 in assay [20]. The z-score in assay [8] is 0.271 (inactive); in [12], 0.728 (inactive); in [13] it was -0.111 (inactive); in [14] it was 0.635 (inactive); in assay [16], 0.846 (inactive).

With `CC(=O)NCCCC[C@@H]1NC(=O)[C@@H]2C[C@H](C(=O)NCCCC[N+](C)(C)C)[C@H](c3cccc(OCCO)c3)N2C1=O`, the composite z-score is -0.239 in [1]; 1.05 in assay [2]; -0.126 in [3]; -0.194 in [4]; -0.525 in assay [5]; 0.82 in assay [6]. For the same molecule, the composite z-score in assay [7] was 1.13; in [9] it was -0.204; in assay [10] it was -0.0645; in assay [11] it was -0.598; in assay [15], -0.0272; in assay [17], 0.127. Moreover, the results for the composite z-score in assay [18], in assay [19] and in assay [20] were 1.94, 0.801 and -0.162, respectively. The z-score is 0.573 (inactive) in assay [8]; 0.408 (inactive) in assay [12]; 0.338 (inactive) in [13]; -0.465 (inactive) in assay [14]; -0.427 (inactive) in assay [16].

Regarding `COCCCNC(=O)[C@@H]1c2ccccc2C(=O)N(Cc2cc(F)cc(C(F)(F)F)c2)[C@H]1c1ccc(CO)cc1`, the composite z-score is 0.211 in [1]; -0.303 in assay [2]; -0.233 in assay [3]; -0.535 in assay [4]; -0.984 in assay [5]; -0.676 in assay [6]. In addition, the composite z-score in assay [7] is 0.716; in assay [9], -0.395; in [10], -0.134; in [11], -0.444; in assay [15] it was 0.0519; in [17], -0.016. In addition, the composite z-score in [18] is -0.902; in assay [19], -1.26; in assay [20] it was -0.207. Also, the z-score in [8] is 0.154 (inactive); in assay [12], -0.359 (inactive); in [13] it was -0.555 (inactive); in assay [14] it was -0.703 (inactive); in [16], 0.526 (inactive).

Take `COc1cc(C(O)C2C=CC3C(=O)N(C)C(=O)C3N2NC(=O)OC(C)(C)C)cc(OC)c1OC` (stereo not given): the composite z-score in assay [1] is 0.425; in assay [2] it was -0.27; in assay [3] it was 0.265; in [4], 0.469; in assay [5] it was 1.38; in assay [6], 2.13. Further, the composite z-score was found to be 1.38 in assay [7]; 0.935 in assay [9]; 0.122 in [10]; 1.09 in assay [11]; 3.16 in [15]; 0.604 in [17]. The composite z-score in [18] is -0.23; in assay [19], 0.697; in assay [20] it was 0.561. Further, the z-score is -0.167 (inactive) in assay [8]; 0.61 (inactive) in [12]; 2 (inactive) in assay [13]; 1.15 (inactive) in [14]; -1.34 (inactive) in assay [16].

For `COCC(=C=CC[C@@H](O)c1ccccc1OCCO)C[C@@H](O)COCc1ccccc1`, the composite z-score was 0.181 in assay [1]; 1.12 in [2]; -0.0267 in [3]; 1.06 in assay [4]; -0.258 in [5]; 1.68 in assay [6]. Also, the composite z-score in assay [7] came out at 1.01; in assay [9], 0.463; in assay [10], 0.891; in assay [11], 1.23; in [15], 2.62; in assay [17] it was 0.437. Further, the composite z-score in [18] is 1.01; in assay [19], -0.0082; in assay [20], 0.0017. The z-score in assay [8] is -1.11 (inactive); in assay [12] it was -0.893 (inactive); in assay [13], -1.68 (inactive); in [14] it was -1.26 (inactive); in [16] it was 1.73 (inactive).

Take `COC(=O)c1ccc(OC)c(/C=C\CC(CCc2ccccc2)OC(=O)c2ccncc2)c1` (stereo not given): the composite z-score was 0.233 in [1]; 0.767 in assay [2]; -0.22 in assay [3]; -0.293 in [4]; -0.714 in [5]; -0.0697 in [6]. Also, the composite z-score is 0.0883 in assay [7]; -0.432 in [9]; -0.146 in assay [10]; -0.0105 in [11]; 0.673 in [15]; 0.0224 in assay [17]. For the same molecule, the composite z-score is 1.88 in assay [18], -0.169 in assay [19] and -0.195 in assay [20]. In addition, the z-score in assay [8] is -2.63 (inactive); in assay [12], -0.272 (inactive); in assay [13] it was -1.34 (inactive); in [14], 3.39 (inactive); in assay [16], 0.162 (inactive).

For `OCc1ccc(-c2cc[n+](Cc3cccc(OC(F)(F)F)c3)cc2)cc1`, the composite z-score in assay [1] was 0.253; in [2], 0.502; in assay [3] it was -0.0887; in [4] it was -0.0076; in assay [5] it was 1.4; in assay [6], 1.48. Further, the composite z-score in [7] is 0.946; in assay [9] it was 0.597; in assay [10], -0.0994; in assay [11], 1.26; in assay [15], 1.99; in [17], 0.353. The composite z-score in assay [18] was 0.876; in [19], 1.05; in [20], -0.0016. Besides, the z-score is 1.41 (inactive) in assay [8]; -1.54 (inactive) in assay [12]; -19.5 (active) in assay [13]; 5.75 (inactive) in assay [14]; 0.261 (inactive) in assay [16].

These data come from PubChem BioAssay.
